Results as given in PubChem BioAssay (Tox21).
Values without a mark were called inactive. Records with an inconclusive call do not appear. A call without a number means that no potency is given here. The source made the active and inactive calls. Unless noted, calls come from the whole dose curve; as a rule, active = well fitted curve in the direction sought with a large enough effect in the repeat runs; inconclusive = weak or mixed curves; inactive = no such curve, though single readings can be large; an effect the other way counts as inactive or inconclusive.

How the values were obtained:
[1] = biological target: Luciferin 4-monooxygenase (Photinus pyralis) (UniProt P08659); assay: qHTS assay to identify small molecule inhibitors of firefly luciferase (AID 1224835); note: nearly all actives have a fitted effect of over 25% in size
Sequence of Luciferin 4-monooxygenase (Photinus pyralis) (P08659 whole entry, looked up): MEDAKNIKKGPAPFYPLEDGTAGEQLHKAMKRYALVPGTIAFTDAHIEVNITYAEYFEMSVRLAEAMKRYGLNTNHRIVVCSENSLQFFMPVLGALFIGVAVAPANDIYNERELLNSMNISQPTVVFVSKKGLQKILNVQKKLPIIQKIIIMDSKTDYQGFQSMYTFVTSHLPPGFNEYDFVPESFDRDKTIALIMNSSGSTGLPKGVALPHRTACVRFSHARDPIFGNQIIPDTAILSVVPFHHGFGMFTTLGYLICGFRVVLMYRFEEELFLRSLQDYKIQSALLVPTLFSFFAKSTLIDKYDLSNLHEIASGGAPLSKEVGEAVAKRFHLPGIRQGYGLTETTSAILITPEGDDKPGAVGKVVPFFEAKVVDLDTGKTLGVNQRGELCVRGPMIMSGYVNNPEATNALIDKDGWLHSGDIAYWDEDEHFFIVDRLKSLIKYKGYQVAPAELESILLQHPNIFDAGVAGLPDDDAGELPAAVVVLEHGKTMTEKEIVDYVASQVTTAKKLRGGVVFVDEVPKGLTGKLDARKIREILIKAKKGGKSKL
Outline: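 Biochemical qHTS: compounds run as interplate titrations against purified firefly enzyme, with D-luciferin and ATP each at its KM concentration. Light output recorded by CCD imaging.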

[2] = qHTS assay to identify small molecule antagonists of the constitutive androstane receptor (CAR) signaling pathway - cell viability counter screen (AID 1224837); note: nearly all actives have a fitted effect of over 45% in size; note: potency is the fitted concentration of half-maximal effect
Outline: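 Cells are seeded, rested 4 hr at 37 C/5% CO2, dosed with compound (15-point series) and 50 nM CITCO, incubated a further 23 hr, and then CellTiter-Fluor reagent is added before fluorescence is read. The line is HepG2 with stable hCAR and CYP2B6-2.2kb.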

[3] = biological target: Nuclear receptor subfamily 1 group I member 3 (Homo sapiens) (UniProt Q14994); assay: qHTS assay to identify small molecule antagonists of the constitutive androstane receptor (CAR) signaling pathway (AID 1224838);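 note: HepG2 cells stably expressing hCAR with CYP2B6 luciferase reporter stimulated by CITCO; nearly all actives have a fitted effect of over 40% in size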; note: potency is the fitted concentration of half-maximal effect
Sequence of Nuclear receptor subfamily 1 group I member 3 (Homo sapiens) (Q14994 whole entry, looked up): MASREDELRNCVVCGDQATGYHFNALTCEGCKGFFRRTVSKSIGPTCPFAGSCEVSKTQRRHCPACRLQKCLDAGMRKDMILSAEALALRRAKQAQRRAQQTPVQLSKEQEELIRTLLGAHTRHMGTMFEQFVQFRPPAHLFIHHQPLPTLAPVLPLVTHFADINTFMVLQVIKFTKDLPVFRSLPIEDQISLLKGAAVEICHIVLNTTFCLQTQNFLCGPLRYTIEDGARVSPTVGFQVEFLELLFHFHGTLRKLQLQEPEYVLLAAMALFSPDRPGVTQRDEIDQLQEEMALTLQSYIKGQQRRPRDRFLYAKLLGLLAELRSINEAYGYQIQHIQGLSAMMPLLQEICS
Outline: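 Luminescence from a CYP2B6-2.2kb promoter reporter in hCAR-expressing HepG2 cells reflects CAR signaling. Cells received compounds at 15 concentrations and 50 nM CITCO (final), then incubated 24 h at 37 C/5% CO2.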

[4] = biological target: Nuclear receptor subfamily 1 group I member 3 (Homo sapiens) (UniProt Q14994); assay: qHTS assay to identify small molecule agonists of the constitutive androstane receptor (CAR) signaling pathway (AID 1224839);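 note: HepG2 cells stably carrying human CAR and a CYP2B6 luciferase reporter; nearly all actives have a fitted effect of over 15% in size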
Outline: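 Cells were plated and incubated 4 hrs, then dosed with compounds at 15 concentrations. PK11195 was added to 0.75 uM final. After 24 hrs at 37 C, luciferase luminescence was measured.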

[5] = qHTS assay to identify small molecule antagonists of the estrogen related receptor signaling pathway with the pleiotropic PPARgamma coactivator (PGC) from Tox21 10K library - cell viability counter screen (AID 1224840; active = well fitted cell-killing curve with a large enough effect in the repeat runs, not every such curve was filed as active; note: nearly all actives have a fitted effect of over 40% in size)
Outline: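 Cell viability is measured by CellTiter-Fluor fluorescence in PGC/ERR cells that receive compounds after a 6-hour attachment period and are then incubated 17.5 hours at 37 C.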

[6] = qHTS assay to identify small molecule antagonists of the estrogen related receptor signaling pathway with the pleiotropic PPARgamma coactivator (PGC) from Tox21 10K library (AID 1224841; call rule not given here; note: actives are mostly falling curves and most rising ones were filed inactive; nearly all actives have a fitted effect of over 50% in size)
Outline: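 Cells stably carrying the PGC/ERR reporter, seeded at 2,000 per well, received pin-transferred compounds 6 h post-plating. Exposure lasted 18 h at 37 C. Signal: One-Glo luminescence.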

[7] = qHTS assay to identify small molecule agonists of the estrogen related receptor signaling pathway with the pleiotropic PPARgamma coactivator (PGC) from Tox21 10K library (AID 1224842); note: nearly all actives have a fitted effect of over 15% in size
Outline: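 PGC/ERR reporter cell line, 2,000 cells per well, incubated 6 h at 37 C before 23 nL compound in DMSO was added. After 18 h at 37 C, One-Glo luminescence read following 30 min at room temperature.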

[8] = biological target: Thyrotropin receptor (Homo sapiens) (UniProt P16473); assay: qHTS assay to identify small molecule agonists of the thyroid stimulating hormone receptor (TSHR) signaling pathway (AID 1224843; calls by dose curve; note: nearly all actives have a fitted effect of over 45% in size)
Sequence of Thyrotropin receptor (Homo sapiens) (P16473 whole entry, looked up): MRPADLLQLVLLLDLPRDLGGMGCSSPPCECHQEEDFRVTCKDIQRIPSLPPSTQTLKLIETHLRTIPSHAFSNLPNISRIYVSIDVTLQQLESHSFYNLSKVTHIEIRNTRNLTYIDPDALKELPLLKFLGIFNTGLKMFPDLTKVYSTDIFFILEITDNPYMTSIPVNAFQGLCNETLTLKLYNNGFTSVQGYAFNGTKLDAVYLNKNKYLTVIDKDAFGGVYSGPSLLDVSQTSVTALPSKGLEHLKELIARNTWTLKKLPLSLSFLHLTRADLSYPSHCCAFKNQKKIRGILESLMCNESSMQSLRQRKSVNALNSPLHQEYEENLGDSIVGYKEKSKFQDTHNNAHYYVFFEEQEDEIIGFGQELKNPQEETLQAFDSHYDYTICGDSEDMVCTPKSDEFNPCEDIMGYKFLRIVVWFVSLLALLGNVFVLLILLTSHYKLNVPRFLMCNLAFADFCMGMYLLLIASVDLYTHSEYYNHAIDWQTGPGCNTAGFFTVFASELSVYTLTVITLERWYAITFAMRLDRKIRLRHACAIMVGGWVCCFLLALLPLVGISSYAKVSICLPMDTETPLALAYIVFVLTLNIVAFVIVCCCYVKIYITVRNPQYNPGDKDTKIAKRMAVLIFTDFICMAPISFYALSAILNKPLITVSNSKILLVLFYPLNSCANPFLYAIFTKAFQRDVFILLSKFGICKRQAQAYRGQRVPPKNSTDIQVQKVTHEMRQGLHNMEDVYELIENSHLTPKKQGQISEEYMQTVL
Outline: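 HEK293/TSHR, 800 cells/well; cpd 30 min RT; add cAMP-d2 + anti-cAMP-cryptate, 1 h RT; fluorescence read on plate reader. 15-pt titration, n=3.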

[9] = qHTS assay to identify small molecule agonists of the hypoxia (HIF-1) signaling pathway - cell viability counter screen (AID 1224844; calls by dose curve; note: nearly all actives have a fitted effect of over 50% in size)
Outline: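 Viability counter screen: HRE-bla ME-180 cells plated 5 hrs before compound addition, treated 17 hrs at 37C and 5% CO2, then CellTiter-Glo added after the FRET reporter read; luminescence after 30 min.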

[10] = qHTS assay to identify small molecule agonists of H2AX (AID 1224845; active = well fitted activation curve with a large enough effect in the signal ratio in the repeat runs, not every such curve was filed as active; the % refers to the signal ratio)
Outline: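 Wild-type CHO-K1 cells, plated overnight, exposed 3hr at 37C to 15 concentrations (0.76% DMSO final). Lysed, then HTRF anti-pH2AX (S139) cryptate and anti-H2AX-d2 antibodies, 24 hr room temperature; 665/620 nm emission read.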

[11] = qHTS assay to identify small molecule antagonists of the estrogen related receptor (ERR) signaling pathway from Tox21 library (AID 1224848); note: nearly all actives have a fitted effect of over 50% in size; note: potency is the fitted concentration of half-maximal effect
Outline: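 Compounds dissolved in DMSO are pin-transferred onto ERR reporter cells (2,000 per well) that have settled for 6 h at 37 C. Plates then incubate 18 h at 37 C before ONE-Glo luciferase reagent and a luminescence read 30 min later.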

[12] = qHTS assay to identify small molecule agonists of the estrogen related receptor (ERR) signaling pathway from Tox21 library (AID 1224849; calls by dose curve; note: nearly all actives have a fitted effect of over 15% in size); details: ERR reporter cell line, ONE-Glo luciferase, 18 h; at 92.4 µM (top of the series) unless noted
Outline: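 Quantitative HTS in agonist format: NTP ERR cell line, compounds transferred in DMSO after 6 h plating, 18 h incubation at 37 C, ONE-Glo luminescence endpoint.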

[13] = qHTS RealTime-Glo MT Cell Viability Assay in HepG2 cells - 24 hour (AID 1224867); note: nearly all actives have a fitted effect of over 50% in size
Outline: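 Viability was tracked continuously by NanoLuc luminescence from prosubstrate reduced by living HepG2 cells, at successive time points over 40 h of compound exposure. Cells with reagent were preincubated 5 h at 37 °C before compound addition.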

[14] = qHTS RealTime-Glo MT Cell Viability Assay in HEK293 cells - 32 hour (AID 1224868)
Outline: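 Viability tracked continuously by luminescence as live cells reduce a prosubstrate for NanoLuc; HEK293 cells preincubated 5 h, compound-treated at 37 C, and read at 0, 8, 16, 24, 32 and 40 h.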

[15] = A CellTox Green Cytotoxicity Assay to monitor cytotoxicity in HEK293 cells - 0 hour (AID 1224869); note: nearly all actives have a fitted effect of over 50% in size
Outline: (§1)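 Dead-cell fluorescence measured kinetically: asymmetric cyanine dye, HEK293, 600 cells/well, 5 h settle, 23 nL cpd/DMSO, 37 C, reads 0–40 h every 8 h.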

[16] = qHTS RealTime-Glo MT Cell Viability Assay in HepG2 cells - 40 hour (AID 1224870); note: nearly all actives have a fitted effect of over 50% in size; note: potency is the fitted concentration of half-maximal effect
Outline: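 HepG2 cells (600/well) mixed with RealTime-Glo MT reagent, settled 5 h at 37 C/5% CO2 before compound addition. Nonlytic NanoLuc luminescence from viable-cell prosubstrate reduction read repeatedly during 40 h treatment at 37 C.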

[17] = A CellTox Green Cytotoxicity Assay to monitor cytotoxicity in HEK293 cells - 40 hour (AID 1224871); note: nearly all actives have a fitted effect of over 45% in size
Outline: as §1

[18] = qHTS assay to identify small molecule agonists of the hypoxia (HIF-1) signaling pathway (AID 1224846; active = well fitted activation curve with a large enough effect in the signal ratio in the repeat runs, not every such curve was filed as active; the % refers to the signal ratio)
Outline: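 Agonist mode reporter screen. ME-180 cells stably expressing bla under HRE control received test compounds in DMSO for 17 hrs (37C, 5% CO2), and beta-lactamase activity was then detected with the CCF4-AM FRET substrate.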

[19] = qHTS assay to identify small molecule agonists of H2AX - cell viability counter screen (AID 1224847; calls by dose curve; note: top concentration of the series differs between compounds; nearly all actives have a fitted effect of over 30% in size)
Outline: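 Cytotoxicity counter screen in wild-type CHO-K1 cells: a 3 hr compound treatment at 37C across 15 concentrations, followed by CellTiter-Glo luminescence to gauge viable cells.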

| SMILES | Potency [1] | Potency [2] | Potency [3] | Potency [4] | Potency [5] | Potency [6] | Potency [7] | Potency [8] | Potency [9] | Potency [10] | Potency [11] | activity change, positive = activation [12] | Potency [13] | Potency [14] | Potency [15] | Potency [16] | Potency [17] | outcome [18] | Potency [19] |
| --- | --- | --- | --- | --- | --- | --- | --- | --- | --- | --- | --- | --- | --- | --- | --- | --- | --- | --- | --- |
| c1ccc(CN(CC2=NCCN2)c2ccccc2)cc1 | inactive | inactive | inactive | inactive | inactive | inactive | inactive | inactive | inactive | inactive | inactive | -0.231% [at 42.5 µM] | inactive | inactive | inactive | inactive | inactive | – | – |
| CC(C)Nc1nc(N)nc(Cl)n1 | inactive | inactive | inactive | inactive | inactive | – | – | inactive | – | inactive | – | – | inactive | inactive | inactive | inactive | inactive | inactive | inactive |
| CCCCNC(=S)NCCCC | inactive | 48.6 µM (active) | 48.6 µM (active) | inactive | – | – | inactive | inactive | – | inactive | 68.6 µM (active) | -66.6% | inactive | inactive | inactive | inactive | inactive | inactive | inactive |
| CCCCCCCCCC/C=C/C#N | inactive | inactive | inactive | – | inactive | inactive | inactive | inactive | inactive | – | inactive | -1.03% | inactive | inactive | inactive | inactive | inactive | inactive | inactive |
| O=C1N(c2ccccc2)c2ccccc2C1(Cc1ccncc1)Cc1ccncc1 | inactive | inactive | inactive | – | inactive | inactive | inactive | – | inactive | – | inactive | 5.08% [at 42.5 µM] | inactive | inactive | inactive | inactive | inactive | – | inactive |
| Cn1cnc2c(F)c(Nc3ccc(Br)cc3Cl)c(C(=O)NOCCO)cc21 | inactive | inactive | inactive | inactive | inactive | inactive | inactive | – | inactive | inactive | inactive | -7.67% [at 42.5 µM] | – | inactive | inactive | 674 nM (active) | inactive | inactive | – |
| CCCC1CCC(=O)O1 (stereo not given) | inactive | inactive | inactive | inactive | inactive | – | – | inactive | – | – | – | – | inactive | inactive | inactive | inactive | inactive | inactive | inactive |
| COc1ccc(S(=O)(=O)Nc2nnc(CC(C)C)s2)cc1 | inactive | inactive | – | – | inactive | – | – | – | inactive | – | – | – | inactive | inactive | inactive | inactive | inactive | inactive | inactive |
| CCCNC(C)(C)COC(=O)c1ccccc1 | inactive | inactive | inactive | – | inactive | inactive | inactive | inactive | – | inactive | inactive | 5.73% [at 42.5 µM] | inactive | inactive | inactive | – | inactive | inactive | inactive |
| Cc1ccc([N+](=O)[O-])cc1Cl | inactive | inactive | inactive | – | inactive | inactive | inactive | inactive | inactive | inactive | inactive | 14.6% (active) | inactive | inactive | inactive | inactive | inactive | inactive | inactive |
| CCCOCCC | inactive | inactive | inactive | inactive | inactive | – | – | inactive | inactive | inactive | – | – | inactive | inactive | inactive | inactive | inactive | inactive | inactive |
| O=C(Cl)c1cccc([N+](=O)[O-])c1 | inactive | inactive | inactive | inactive | inactive | inactive | inactive | inactive | – | inactive | inactive | 0.643% | inactive | inactive | inactive | – | inactive | inactive | inactive |
| CC(C)CC(=O)OCc1ccccc1 | inactive | inactive | inactive | inactive | inactive | – | – | – | inactive | inactive | – | – | inactive | inactive | inactive | inactive | inactive | inactive | inactive |
| CN(CCCN1c2ccccc2CCc2ccccc21)CC(=O)c1ccc(Cl)cc1 | inactive | inactive | inactive | – | inactive | – | – | inactive | – | inactive | – | – | inactive | inactive | inactive | inactive | inactive | inactive | inactive |
| C1CSCCS1 | inactive | inactive | – | inactive | inactive | inactive | inactive | inactive | inactive | – | inactive | 3.63% | inactive | inactive | inactive | inactive | inactive | inactive | inactive |
| Cc1c(-c2ccccc2)oc2c(C(=O)OCCN3CCCCC3)cccc2c1=O | inactive | inactive | inactive | inactive | inactive | – | – | inactive | inactive | inactive | – | – | inactive | – | inactive | inactive | inactive | – | inactive |
| CCCCCCCCOC(=O)CCCCCCCCC(=O)OCCCCCCCC | inactive | – | – | – | inactive | inactive | inactive | – | inactive | – | inactive | 3.45% | inactive | inactive | inactive | inactive | inactive | inactive | – |
